Source: PubChem
HTT ATP protect: qHTS Multiplex Assay to Identify Dual Action Probes in a Cell Model of Huntington: Cytoprotection (ATP); PC12 HTT-Q103 induced, cytoprotection, ATP luminescence, 40 h; Potency, µM (titrated, usually from 56.4 µM), for inactives: cytoprotection (ATP increase), most hits filed as activators; hit rate 0.14% among 230,000; also: potency is read from the fitted curve at half-maximal effect; % of control where 0% means no effect; nearly all actives have a fitted effect of over 45% in size
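PC12 cells stably carrying ecdysone-inducible Htt exon 1 (Q103)–GFP were induced with 100 nM tebufenozide (final) alongside library compounds in a dose series. Cytoprotection was scored as retained ATP by ATPlite luminescence.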
Coupling enz: qHTS Assay for Inhibitors of Fructose-1,6-bisphosphate Aldolase from Giardia Lamblia: Coupling assay counterscreen; coupling enzyme system counterscreen, AmpLite Red fluorescence; activity change, negative = inhibition, % at 58.2 µM, hits read low; hit rate 0.67% among 290,000; in the data active = activity change below about -30%; also: % is scaled to controls: 0 for no effect and ±100 for the full control effect
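Fluorescence at 525 nm excitation and 598 nm emission measured inhibition of the coupled detection system without aldolase. Compounds (at 57.5 uM final) were preincubated 10 min at room temperature with coupling enzyme reagent before a 20 min substrate/AmpLite Red step.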
TR SRC2 fluor cs: Total Fluorescence Counterscreen for Inhibitors of the Interaction of Thyroid Hormone Receptor and Steroid Receptor Coregulator 2; TRb/SRC2 Texas Red total fluorescence interference; hit rate 0.29% among 280,000; Potency, µM (highest dose often 106 µM), without a hit: top-dose fluorescence change, negative = quenching; active = well fitted curve in either direction with a large enough effect; inconclusive = small, poorly fitted or top-dose-only effect; also: potency is read from the fitted curve at half-maximal effect; % is scaled to controls: 0 for no effect and ±100 for the full control effect
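Flags fluorescent or light-absorbing compounds by total fluorescence, S + 2P, at 555 nm excitation and 632 nm emission. Mixture: 20 nM Texas Red SRC2 peptide, 0.6 uM human TRb LBD, 1 uM T3, 5% DMSO; compound exposure 5 h at ambient temperature.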
KDM4E inh: qHTS Assay for Inhibitors of Human Jumonji Domain Containing 2E (JMJD2E); Lysine-specific demethylase 4E (Homo sapiens), B2RXH2; JMJD2E catalytic domain, FDH-coupled NADH fluorescence (FDH is formaldehyde dehydrogenase); Potency, µM (doses to about 57.1 µM), for inactives: at the highest dose activity change, negative = inhibition, hits mostly inhibitors; hit rate 1.6% among 230,000; active = well fitted inhibition curve with a large enough effect, not every such curve was filed as active; inconclusive = small, poorly fitted or top-dose-only effect, or another doubt; inactive = no such curve, though single readings can be large or run the other way;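 also: potency is read from the fitted curve at half-maximal effect; 0% = wells with enzyme and -100% = buffer wells without enzyme; nearly all actives have a fitted effect of over 50% in size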
Target sequence (B2RXH2 1-337 limits assumed): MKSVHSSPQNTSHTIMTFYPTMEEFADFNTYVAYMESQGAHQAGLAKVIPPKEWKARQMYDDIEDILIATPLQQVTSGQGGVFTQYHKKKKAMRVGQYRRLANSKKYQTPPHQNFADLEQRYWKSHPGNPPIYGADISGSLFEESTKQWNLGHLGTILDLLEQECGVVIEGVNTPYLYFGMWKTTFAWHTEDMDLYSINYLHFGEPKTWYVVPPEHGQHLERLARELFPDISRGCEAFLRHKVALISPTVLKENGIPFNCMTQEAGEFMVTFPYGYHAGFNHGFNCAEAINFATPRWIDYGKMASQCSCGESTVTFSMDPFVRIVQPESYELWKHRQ
HTT aggregate: qHTS Multiplex Assay to Identify Dual Action Probes in a Cell Model of Huntington: Aggregate Formation (GFP); PC12 HttQ103-GFP aggregates, Acumen cytometry, 40 h; Potency, µM (doses to about 46.1 µM), for the others: at the top dose activity change, negative = inhibition, usual class: inhibitors; hit rate 1.1% among 220,000; AID 1688, 2009; also: potency is read from the fitted curve at half-maximal effect; % is scaled to controls: 0 for no effect and ±100 for the full control effect; nearly all actives have a fitted effect of over 60% in size
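Aggregates are detected as GFP objects 1–25 µm with signal 6 STDEV over background in lysates of induced PC12 cells. These carry Huntingtin exon 1 with 103 glutamines fused to GFP under an ecdysone promoter; compounds titrated.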
TRb-SRC2 inh: qHTS for Inhibitors of the Interaction of Thyroid Hormone Receptor and Steroid Receptor Coregulator 2 | Potency, µM (doses to about 106 µM), for inactives: at the top dose activity change, negative = inhibition, hits mostly inhibitors | AID 1469, 2008 | hit rate 0.065% among 280,000 | TRbeta-SRC2 peptide binding, fluorescence polarization; receptor liganded with 1 µM T3;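 also: potency is read from the fitted curve at half-maximal effect; plate controls were bound peptide for no effect and peptide without receptor for full effect; nearly all actives have a fitted effect of over 50% in size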
Target sequence (P10828 whole entry, looked up): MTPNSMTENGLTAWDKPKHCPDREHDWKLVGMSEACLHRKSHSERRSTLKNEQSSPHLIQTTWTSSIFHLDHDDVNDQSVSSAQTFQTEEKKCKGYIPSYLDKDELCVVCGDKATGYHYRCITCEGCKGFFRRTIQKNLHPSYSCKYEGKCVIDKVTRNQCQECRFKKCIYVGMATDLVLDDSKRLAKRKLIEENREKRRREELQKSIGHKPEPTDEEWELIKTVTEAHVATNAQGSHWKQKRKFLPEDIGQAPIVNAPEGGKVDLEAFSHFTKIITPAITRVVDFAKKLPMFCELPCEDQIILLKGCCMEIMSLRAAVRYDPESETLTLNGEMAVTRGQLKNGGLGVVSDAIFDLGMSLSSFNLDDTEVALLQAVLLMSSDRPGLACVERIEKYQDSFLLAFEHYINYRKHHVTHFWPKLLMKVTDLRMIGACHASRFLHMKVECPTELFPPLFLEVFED
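Fluorescence polarization of 20 nM Texas Red SRC2 peptide (20-aa NR interaction domain) bound to 0.6 uM human TRb ligand-binding domain, with 1 uM T3, after 5 hr at ambient temperature; inhibition seen as decreased polarization.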
Starred values were filed as active, the others as inactive; ? = inconclusive; . = not tested or not shown; ! = not active in a repeat; [ ] = remark or other dose. Shown are actives, neighbours in structure and some others; about 2% of the full set was active somewhere. Unless noted, calls follow the shape of the dose curve; as a rule, active = well fitted curve in the direction sought with a large enough effect; inconclusive = small, poorly fitted or top-dose-only effect, or another doubt; inactive = no such curve, though single readings can be large; an effect the other way counts as inactive or inconclusive.

SMILES | HTT ATP protect | Coupling enz | TR SRC2 fluor cs | KDM4E inh | HTT aggregate | TRb-SRC2 inh
CCn1cc2nc(SCc3cccc(OC)c3)n(Cc3ccc(Cl)cc3)c(=O)c2n1 | . | . | 0.032µM*[quencher] | . | . | -19%[53 µM]
CSS(=O)(=O)c1cccc2cccnc12 | 24%[10 µM] | -4 | -4% | 2.5µM* | 2%[9.22 µM] | 1%
O=C(O)CCNS(=O)(=O)c1ccc2ccccc2c1 | -8% | 9 | 3% | 6% | 1%[9.22 µM] | -15%
CNc1cc2c(Nc3cccc(Br)c3)ncnc2cn1 | . | -50* | 2% | . | . | 10%
O=C(Nc1sc2c(c1C(=O)O)CCC2)c1ccccc1 | -33% | -21 | -7% | -4% | 12% | 0%
COc1cc(OC)c(C(=O)/C=C/c2ccccc2)c(O)c1O | 1%[10 µM] | 6 | -5% | -7% | -7%[9.22 µM] | -3%
COc1ccc(OC/C(O)=C(\C#N)c2nc3ccccc3[nH]2)cc1 | 7%[10 µM] | 3 | 1% | 3% | -4% | -14%
Cc1ccc(C)c(N(CC(=O)Nc2ccccc2C(=O)NCc2ccco2)S(=O)(=O)c2ccccc2)c1 | 7%[10 µM] | -6 | 2% | 4µM* | 29% | 6%
C/C(N)=C(/C#N)C(=O)CSc1nnc(SCc2ccc(Cl)cc2)s1 | -4%[10 µM] | 0 | -2% | 5% | 11µM* | -10%
CC(C)NC(=O)c1ccc2c(c1)N(Cc1cccc(Cl)c1)C(=O)c1ccccc1S2=O (centres undefined) | . | . | 0% | . | . | -4%
CCCN(CCC)C(=O)CSc1nnc2cc(C)c3cc(C)cc(C)c3n12 | . | . | -10% | . | . | -4%
CC12C=CC(=O)C=C1CCC1C2=CCC2(C)C1CC[C@@H]2C(=O)CN1CCN(c2cc(N3CCCC3)nc(N3CCCC3)n2)CC1 (some centres undefined) | -9% | -38* | 1% | . | . | -16%
COc1cccc(-c2cn3nc4c(nc3n2)CCCC4)c1 | -154%[0.074 µM] | -13 | -10% | 22µM* | 3% | -4%
O=C1NC(=O)[C@@H]2C3c4ccccc4C=CN3[C@H](C(=O)c3cccs3)[C@H]12 (some centres undefined) | -24% | -43* | 3% | ? | -11% | -1%
Cc1cc(=Nc2ccc3c(c2)c(N)cc(C)[n+]3C)nc(N)n1C | 16%[10 µM] | . | . | . | . | .
CCc1ccc(S(=O)(=O)Nc2ccc(O)c3ccccc23)cc1 | . | -9 | . | . | . | .
COc1ccc(-c2cn3cc(Cl)ccc3n2)cc1OC | -30%[10 µM] | -32* | -3% | ? | -7% | 1%
OC[C@@H]1[C@@H](c2ccc(F)cc2)C(c2ccc(F)cc2)=NN1c1ccccc1 | -185% | -1 | -4% | . | . | 1%
C/C(=N/Nc1nc(C)cc(C)n1)c1ccc(Br)cc1 | . | 2 | . | . | . | .
N#CC1=C(SCC(=O)NC23CC4CC(CC(C4)C2)C3)NC(=O)C(C#N)C12CCCCC2 (centres undefined) | 14%[10 µM] | 2 | -3% | -19% | 3.5µM* | -7%
CC(C)Nc1ccc(-c2nc(-c3ccncc3)no2)cc1[N+](=O)[O-] | . | . | -1% | . | . | -6%
O=C(N/N=C/c1cccc([N+](=O)[O-])c1O)c1cccs1 | 4%[10 µM] | 2 | -4% | 4µM* | 16µM* | 7%
c1ccc(-c2nn[nH]n2)c(Nc2cccc3c2CCCC3)c1 | . | 10 | -7% | . | . | -6%
O=C(O)C(Oc1ccc(Cl)cc1)Oc1ccc(Cl)cc1 | . | . | -2%[201 µM] | . | . | 5%[201 µM]
Cn1c2c(c(=O)n(C)c1=O)C(CC(=O)Nc1ccccc1F)C(=O)N2 (centres undefined) | 20%[10 µM] | 0 | -5% | 2% | -10%[9.22 µM] | -3%
SMILES | HTT ATP protect | Coupling enz | TR SRC2 fluor cs | KDM4E inh | HTT aggregate | TRb-SRC2 inh
CC(C)Cn1c(N)c(C(=O)COC(=O)c2ccc3c(c2)OCCO3)c(=O)n(C)c1=O | -12% | 1 | 1% | -6% | ? | 6%
CCn1c(SCC(=O)c2ccc(O)c(O)c2)nnc1-c1ccc(C)cc1 | -20% | 1 | -3% | 25µM* | -17% | -12%
COc1ccc(-c2nc(NC(=O)CSc3nnc(C)s3)ns2)cc1 | 2%[1.9 µM] | 2 | -1% | ? | 11µM* | -1%
NC1=NC(=O)/C(=C\c2ccco2)S1 | 10%[10 µM] | -19 | -15% | 22µM* | -31%[9.22 µM] | -7%
N=C1C=CC=C2C1=NC1(CCCCC1)N2O | 2% | -48* | -6% | ? | 18% | 10%
CC1=C(/C=C/C(C)=C/C=C/C(C)=C/CO)C(C)(C)CCC1 | 10µM*! | 1 | -1% | -19% | -5% | -2%
Cc1ccc(NC2=CC(=O)c3sc(C)nc3C2=O)cc1 | . | -16 | -18% | . | . | ?
O=C(CSc1nc(-c2ccccc2F)nc2cc(=O)[nH]n12)Nc1cccc(C(F)(F)F)c1 | . | . | -2% | . | . | -7%
Cc1ccc(Nc2ncnc3sc(C)c(C)c23)cc1 | -4%[10 µM] | 9 | -4% | -3% | ? | 4%
CC(C)(C)c1ccc(Cn2nnc3c(=O)[nH]c(C4CCN(C(=O)Cc5cccs5)CC4)nc32)cc1 | -25% | -3 | -1% | 2% | 13µM* | -1%
CC1=C(C(N)=O)C(c2cccc(Br)c2)n2nc(SCc3ccccc3Cl)nc2N1 (centres undefined) | . | . | -10% | . | . | -1%
c1nc(N2CCOCC2)c2c3c(sc2n1)CCCC3 | 13%[1.9 µM] | 2 | -1% | -16% | ? | 7%
CCOCC | . | 0 | 4% | . | . | 0%
O=C1c2cccc3c(N4CCCCC4)ccc(c23)C(=O)N1c1ccccn1 | -55% | -6 | 3% | ? | ? | -3%
CN=c1scc(-c2ccco2)n1/N=C/c1ccc(O)c(O)c1 | -237% | -12 | -4% | 25µM* | 8.9µM* | -3%
CCc1c(C)nc2ncnn2c1NCCc1ccc(Cl)cc1 | 10%[10 µM] | -3 | 1%[53 µM] | 2% | -19%[9.22 µM] | 8%[53 µM]
